Screening data as filed in PubChem.
Only some compounds are listed: those with a hit (about 1.1% of all), similar ones and a draw of the others.
PrP 5UTR inh: inhibition of PrP 5' UTR reporter expression; 340,000 tested, 0.35% active; inhibition, % (test concentration not listed); cell-based PrP 5' UTR mRNA reporter, plate reader; AID 488862; in the data active = inhibition above about 52%; note: 0 = median of the neutral control wells
PfHsp40 yeast: rescue of PfHsp40-mediated yeast toxicity; 340,000 tested, 0.68% active; S. cerevisiae expressing PfHsp40, growth rescue, ATP luminescence; growth rescue, % at 12.5 µM; in the data active = growth rescue above about 28%, passing the limit was not always enough; inconclusive = no clear call, values can overlap the other calls;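 note: yeast W303a lacking pdr1 and pdr3 grown in galactose medium; growth measured after three days at 30 °C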
TcdB inh: blocks C. difficile toxin B glycohydrolase activity | P18177 | TcdB glycohydrolase enzymatic assay, plate reader | inhibition, % at 9.99 µM | 350,000 tested, 0.24% active | AID 652162; in the data active = inhibition above about 10%
Target sequence (P18177 whole entry, looked up): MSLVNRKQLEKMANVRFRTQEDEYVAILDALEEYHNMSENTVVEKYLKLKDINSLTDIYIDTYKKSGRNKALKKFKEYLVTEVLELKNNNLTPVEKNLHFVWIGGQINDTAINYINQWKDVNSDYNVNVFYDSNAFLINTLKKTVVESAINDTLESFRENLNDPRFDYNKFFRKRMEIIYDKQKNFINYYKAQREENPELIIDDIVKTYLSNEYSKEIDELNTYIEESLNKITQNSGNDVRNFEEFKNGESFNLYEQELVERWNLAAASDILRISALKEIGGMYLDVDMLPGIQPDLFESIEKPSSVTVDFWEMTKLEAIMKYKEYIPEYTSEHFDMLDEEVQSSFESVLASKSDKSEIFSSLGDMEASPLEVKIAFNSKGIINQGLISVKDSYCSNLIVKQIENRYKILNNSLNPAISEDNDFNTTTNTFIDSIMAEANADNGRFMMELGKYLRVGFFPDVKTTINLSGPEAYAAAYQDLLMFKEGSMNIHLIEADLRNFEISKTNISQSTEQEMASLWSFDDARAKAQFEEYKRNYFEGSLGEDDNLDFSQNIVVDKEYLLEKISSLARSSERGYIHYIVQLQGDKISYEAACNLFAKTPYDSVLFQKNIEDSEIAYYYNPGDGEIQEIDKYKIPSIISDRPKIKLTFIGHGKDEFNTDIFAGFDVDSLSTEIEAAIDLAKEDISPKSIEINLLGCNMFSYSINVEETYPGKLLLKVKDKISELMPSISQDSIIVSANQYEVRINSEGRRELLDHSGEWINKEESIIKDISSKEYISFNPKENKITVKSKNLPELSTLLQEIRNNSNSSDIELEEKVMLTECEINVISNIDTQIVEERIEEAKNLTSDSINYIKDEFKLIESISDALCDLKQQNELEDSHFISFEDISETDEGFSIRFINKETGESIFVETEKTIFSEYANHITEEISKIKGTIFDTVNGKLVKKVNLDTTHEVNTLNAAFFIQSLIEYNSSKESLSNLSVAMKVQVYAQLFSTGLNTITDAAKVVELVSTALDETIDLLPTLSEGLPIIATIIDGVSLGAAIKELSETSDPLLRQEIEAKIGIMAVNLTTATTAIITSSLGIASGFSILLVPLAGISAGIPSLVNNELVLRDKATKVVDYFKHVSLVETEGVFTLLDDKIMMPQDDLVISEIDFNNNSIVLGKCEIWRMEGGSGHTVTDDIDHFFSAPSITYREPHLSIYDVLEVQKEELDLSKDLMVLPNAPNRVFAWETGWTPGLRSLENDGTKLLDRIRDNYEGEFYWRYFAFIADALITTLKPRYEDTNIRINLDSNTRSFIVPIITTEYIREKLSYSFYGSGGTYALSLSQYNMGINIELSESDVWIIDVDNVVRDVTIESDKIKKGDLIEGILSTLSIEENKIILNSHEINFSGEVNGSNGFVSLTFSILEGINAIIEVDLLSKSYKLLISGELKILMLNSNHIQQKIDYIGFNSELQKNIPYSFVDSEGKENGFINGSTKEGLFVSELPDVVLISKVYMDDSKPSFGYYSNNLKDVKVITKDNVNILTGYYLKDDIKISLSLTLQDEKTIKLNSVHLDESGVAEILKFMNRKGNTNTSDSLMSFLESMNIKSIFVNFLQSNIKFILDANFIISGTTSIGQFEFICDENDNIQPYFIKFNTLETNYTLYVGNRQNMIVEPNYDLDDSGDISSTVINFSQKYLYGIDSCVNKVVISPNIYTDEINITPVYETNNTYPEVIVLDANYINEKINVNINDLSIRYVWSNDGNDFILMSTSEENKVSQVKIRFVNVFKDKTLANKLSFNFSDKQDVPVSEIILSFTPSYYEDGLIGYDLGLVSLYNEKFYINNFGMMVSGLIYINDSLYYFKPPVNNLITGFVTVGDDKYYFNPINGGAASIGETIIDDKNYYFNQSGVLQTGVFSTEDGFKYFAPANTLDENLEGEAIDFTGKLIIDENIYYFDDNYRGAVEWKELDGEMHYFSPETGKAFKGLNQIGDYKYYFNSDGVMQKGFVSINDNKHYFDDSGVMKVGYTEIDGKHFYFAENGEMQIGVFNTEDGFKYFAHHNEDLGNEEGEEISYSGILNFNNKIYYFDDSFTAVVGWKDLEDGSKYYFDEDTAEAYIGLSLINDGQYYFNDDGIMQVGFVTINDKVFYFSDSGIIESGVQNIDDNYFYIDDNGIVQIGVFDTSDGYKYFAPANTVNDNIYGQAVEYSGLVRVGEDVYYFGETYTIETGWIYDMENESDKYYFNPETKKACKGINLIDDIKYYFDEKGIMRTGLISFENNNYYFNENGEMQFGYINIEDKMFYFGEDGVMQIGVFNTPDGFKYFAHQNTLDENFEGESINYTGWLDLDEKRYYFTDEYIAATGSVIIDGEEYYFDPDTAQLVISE
Mtb BioA inh: inhibitors of Mycobacterium tuberculosis BioA enzyme; purified M. tuberculosis BioA enzyme, plate reader; inhibition, % at 9.99 µM; 360,000 tested, 0.096% active; in the data active = inhibition above about 40%; inconclusive = no clear call, values can overlap the other calls
FadD28 FP inh: M. tuberculosis FadD28 bisubstrate binding inhibition; FadD28 bisubstrate probe binding, fluorescence polarization; inhibition, % at 12.5 µM; 360,000 tested, 0.22% active; in the data active = inhibition above about 8.5%, passing the limit was not always enough; inconclusive = no clear call, values can overlap the other calls
PrP 5UTR single: prion 5' UTR mRNA inhibition, cherry-pick retest; shares compounds with PrP 5UTR inh; inhibition, % at 2.5 µM; 1,100 tested, 48% active; cell-based prion protein 5' UTR reporter, plate reader; in the data active = inhibition above about 54%; inconclusive = no clear call, values can overlap the other calls
* marks the source's active call; other numbers are inactive results; ? = inconclusive; / = no result shown; ! = not confirmed by another sample.

SMILES	PrP 5UTR inh	PfHsp40 yeast	TcdB inh	Mtb BioA inh	FadD28 FP inh	PrP 5UTR single
Cc1ccsc1C(=O)OCC(=O)c1cc(C)n(C)c1C	59.2*	-0.2	0.0	-1.5	-3.2	63.2*
Cc1cc(C(=O)COC(=O)c2n[nH]c3ccccc23)c(C)n1CC1CCCO1 (centres undefined)	-10.4	-0.3	/	-0.8	-1.9	/
O=C(N[C@@H]1CC[C@@H](CCNS(=O)(=O)c2ccc(F)cc2)O[C@@H]1CO)C1CC1	/	/	-2.3	1.5	/	/
COc1ccc(-n2c(Cc3cc(=O)[nH]c(=O)[nH]3)nnc2SCC(=O)Nc2ccccc2)cc1	56.9*	-0.3	1.0	0.6	0.0	9.2
COC(=O)C1=C(c2ccccc2OCc2ccccc2)C[C@@H]2CC[C@H]1N2C(=O)NCCc1ccc(F)cc1	58.1*	4.6	2.8	1.9	-6.3	2.0
CCn1c(O)c(/C=C/C=C/C=Nc2ccccc2)sc1=S	-40.3	-1.5	-0.4	/	-3.4	/
COc1ccc(/C=C/C(=O)c2cc(F)ccc2OC(=O)c2ccccc2OC)cc1OC	47.3	1.7	2.8	/	-5.2	?
CC(=O)OCC(=O)[C@@]1(O)CC[C@H]2[C@@H]3CCC4=CC(=O)CC[C@]4(C)[C@H]3[C@@H](O)C[C@@]21C	65.4*!	15.2	-3.9	-0.2	-1.9	-13.3
COc1cc2cc(C#N)c(SCC(=O)N3CCOCC3)nc2cc1OC	71.5*	-0.3	/	-1.4	-3.4	-28.7
COC(=O)C1CCN(c2cc(=O)n(-c3ccc(OC)cc3)c(=O)[nH]2)CC1	67.7*	-1.7	0.5	-1.6	-3.9	-15.2
COc1ccc(-c2cc3c(nn2)-c2ccccc2C3=O)cc1	62.9*	-1.1	0.3	0.2	-2.4	?
CCOc1ccc(S(=O)(=O)NC2CCCCCC2)cc1	-10.4	1.3	0.3	/	0.8	/
O=C(CNC(=O)c1ccccc1Br)N/N=C/c1cc(Br)ccc1O	1.0	0.8	0.2	-0.9	-3.0	/
Cc1cccc(NC(=O)CCNS(=O)(=O)c2cccc3nonc23)c1C	-6.5	-1.5	1.2	/	-2.0	/
CN=c1scc(-c2ccccc2F)n1/N=C/c1ccc[nH]1	92.2*	0.2	-2.6	/	-0.3	90.8*
O=C(CCC(=O)N1CCSc2ccccc21)Nc1ccc(F)cc1	-27.8	-2.1	3.3	2.8	-3.6	/
C[C@@H]1CN([C@H](C)CO)S(=O)(=O)c2ccc(-c3ccncc3)cc2O[C@H]1CN(C)Cc1ccc(Oc2ccccc2)cc1	/	/	-12.4	-7.7	/	/
O=C(Nc1ccccc1F)N1C[C@H]2[C@@H](c3ccccc31)[C@@H](CO)N2C(=O)C1CC1	/	/	-0.4	1.5	/	/
C[C@H]1CN([C@@H](C)CO)C(=O)c2ccccc2-c2ccccc2CO[C@H]1CN(C)S(C)(=O)=O	/	/	0.4	-1.8	/	/
COC(=O)C1=C(c2cccc(OCc3ccccc3)c2)C[C@@H]2CC[C@H]1N2C(=O)NCCCc1ccccc1	-28.6	1.9	2.6	1.5	-2.7	/
Fc1ccc(-n2nnc(-c3cnc4ccccc4c3)n2)cc1	71.5*	1.8	0.6	-1.5	-2.2	53.6*
CCCNC(=O)N(C)C[C@H]1Oc2cc(C#CCC(C)C)ccc2S(=O)(=O)N([C@@H](C)CO)C[C@@H]1C	/	/	1.6	1.7	/	/
Cc1ccc(CNC(=O)C2CCN(c3nnc(N4CCCC4=O)s3)CC2)cc1	69.3*	1.6	1.3	-2.1	-0.3	-4.5
O=C(CSc1ccc(-c2ccccc2)nn1)NC1CCCCC1	-24.5	0.3	0.5	0.6	1.7	/
CCCCCOC(=O)c1[nH]c2c(c1C)C(=O)CC(c1ccco1)C2 (centres undefined)	59.2*	1.3	/	-1.2	-2.8	79.1*
SMILES	PrP 5UTR inh	PfHsp40 yeast	TcdB inh	Mtb BioA inh	FadD28 FP inh	PrP 5UTR single
Cc1ccc(CNC(=O)c2ccc(NC(=O)C3=CSCCO3)cc2)cc1	-19.9	-0.9	0.7	0.3	-3.3	/
COC(=O)C[C@H]1CC[C@@H]2[C@H](COc3ccc(NC(=O)c4cccc(OC)c4)cc3C(=O)N2C)O1	/	/	5.5	0.6	/	/
CC1(C)CC(=O)C2=C(C1)OC1=C(C(=O)CC(C)(C)C1)C2c1cc([N+](=O)[O-])cc([N+](=O)[O-])c1O	-3.6	-0.1	-2.6	/	-1.2	/
CCOc1ccc(OCC(=O)Nc2nccs2)cc1	57.9*	-0.1	/	/	0.3	37.2
CCOc1ccc(S(=O)(=O)Nc2cc(OC)ccc2OC)cc1	59.8*	0.8	/	/	-2.7	87.9*
CC(=O)N[C@H]1C[C@@H]1c1ccccc1	-18.7	-0.2	/	-0.9	-2.5	/
COc1ccc(OC)c(Nc2c3c(nc4ccccc24)CCC3)c1	73.6*	-0.9	1.2	2.6	-3.3	87.1*
CC(C)c1ccc(S(=O)(=O)/N=C2/C=C(Sc3ncn[nH]3)C(=O)c3ccccc32)cc1	-13.7	-0.6	/	/	4.9	/
CCOCCOC(=O)c1[nH]c2c(c1C)C(=O)CC(c1cccs1)C2 (centres undefined)	65.5*	1.5	-0.6	-1.5	-1.3	87.1*
O=C(NNC(=O)c1ccc2ccccc2c1O)Nc1ccc(F)cc1	-19.2	1.6	-0.2	-0.8	2.0	/
COc1ccc(-c2cc3c(=O)n(CC(=O)NCc4cccnc4)ncn3n2)cc1	-9.5	0.1	0.4	-1.3	-0.6	/
CCOC(=O)OC(C)OC(=O)[C@@H]1N2C(=O)[C@@H](NC(=O)[C@H](N)c3ccccc3)[C@H]2SC1(C)C (some centres undefined)	54.5*	-0.1	-0.1	-1.5	-2.9	-8.2
COCC(=O)N(C)C[C@H]1Oc2ncc(C#Cc3ccc(OC)cc3)cc2C(=O)N([C@@H](C)CO)C[C@@H]1C	/	/	0.0	-0.8	/	/
COC(=O)c1ccccc1NC1=C/C(=N\S(=O)(=O)c2cccs2)c2ccccc2C1=O	-2.5	3.9	-0.1	-1.2	-9.7	/
COc1ccc(NC(=O)Cn2c(=O)n(CC3CCCO3)c(=O)c3cc(OC)c(OC)cc32)cc1OC (centres undefined)	58.2*	0.3	1.5	3.6	-1.1	-3.0
Cc1cc(C(=O)COC(=O)c2cccnc2Cl)c(C)n1CC1CCCO1 (centres undefined)	58.7*	-2.3	0.3	/	-4.1	43.2
CC(=O)OC1CC2(O)C3CCC4CC(O)CCC4(C)C3CCC2(C)C1C1=CC(=O)OC1 (centres undefined)	86.2*	-0.7	0.1	/	-2.5	80.4*
Cc1nc2ncccn2c1-c1csc(Nc2ccc(N(C)C)cc2)n1	60.3*	0.0	-7.5	/	-3.1	90.3*
CC(=O)NC(c1ccco1)c1cc(Cl)c2cccnc2c1O (centres undefined)	/	/	0.2	-0.3	-0.2	/
CCC1=C2CC[C@H]3C(=O)N(c4ccccc4)C(=O)[C@H]3[C@H]2[C@@]2(C)C(=NCc3ccccc3)OC(=O)N2C1=O	75.6*	-0.8	1.2	0.3	-1.7	-25.0
COc1cccc(NC(=O)N[C@@H]2C=C[C@@H](CC(=O)N3CCCCC3)O[C@@H]2CO)c1	/	/	0.2	/	/	/
